Sampled rows, rich in hits. Any-hit rate of the full collection: about 3.3%.
Tau fibril ThT: tau fibrillization inhibition (ThT binding) | recombinant tau K18 P301L, heparin-induced fibrillization, ThT fluorescence | Potency, µM (titrated, usually from 57.4 µM), inactives show at the highest dose activity, negative = inhibition, usual class: inhibitors | hit rate 2.1% among 270,000 | AID 1460; also: nearly all actives have a fitted effect of over 55% in size
Target sequence (P10636 561-689 P618L limits assumed): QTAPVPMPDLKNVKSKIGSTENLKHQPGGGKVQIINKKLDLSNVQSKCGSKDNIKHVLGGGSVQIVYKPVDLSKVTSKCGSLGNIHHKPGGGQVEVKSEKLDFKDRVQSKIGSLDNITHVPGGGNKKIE
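Fibril formation assay: tau K18 P301L at 15 uM with trace Alexa 594 label, heparin inducer 20 uM, pH 7 sodium acetate buffer, 37 C for 6 hr; endpoint ThT signal.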
Tau fluor cs: counter-screen for tau fibril formation inhibitors | tau K18 P301L (four-repeat tau fragment) Alexa594 fluorescence, heparin fibrillization | Potency, µM (titrated, usually from 57.7 µM), inactives show at the highest dose activity change, negative = decrease | hit rate 0.93% among 280,000 | AID 1463; also: nearly all actives have a fitted effect of over 55% in size
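Human K18 P301L tau (15 uM unlabeled plus 0.24 uM Alexa 594-labeled, final) in 100 mM sodium acetate pH 7 was mixed with compound and 20 uM heparin and incubated 6 hr at 37 C.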
Tau fibril FP: tau fibrillization inhibition (FP); K18 P301L tau heparin fibrillization, Alexa594 FP, 6 h; Potency, µM (doses to about 57.7 µM), for the others: at the top dose activity, negative = inhibition, actives largely listed as inhibitors; hit rate 0.39% among 280,000; AID 1468; also: nearly all actives have a fitted effect of over 55% in size
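Human tau K18 […] P301L fragment, 15 uM unlabeled plus 0.24 uM Alexa 594-labeled tau (final), with compound and 20 uM heparin in 100 mM sodium acetate pH 7; 6 hr at 37 C, then Alexa 594 FP read.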
Luc counter: Kinase-Glo luciferase inhibition (counter-screen); hit rate 0.28% among 200,000; AID 1379; Kinase-Glo luciferase, ATP luminescence, 8 min; Potency, µM (doses to about 38.3 µM), for inactives: at the highest dose activity change, negative = inhibition, most hits filed as inhibitors; also: nearly all actives have a fitted effect of over 60% in size
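Light output from Kinase-Glo luciferase with luciferin and 10 uM ATP in 50 mM imidazole pH 7.2, KCl, MgCl2, Tween 20, BSA; compound pin-delivered, 8-min ambient incubation, then luminescence read.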
NPSR antag: blocks cAMP signaling of the human neuropeptide S receptor | Q6W5P4 | CHO-NPSR cells, cAMP TR-FRET, antagonist mode | Potency, µM (titrated, usually from 38.3 µM), for inactives: at the top dose activity change, negative = inhibition, hits mostly inhibitors | hit rate 1% among 220,000; also: nearly all actives have a fitted effect of over 50% in size
Target sequence (Q6W5P4 whole entry, looked up): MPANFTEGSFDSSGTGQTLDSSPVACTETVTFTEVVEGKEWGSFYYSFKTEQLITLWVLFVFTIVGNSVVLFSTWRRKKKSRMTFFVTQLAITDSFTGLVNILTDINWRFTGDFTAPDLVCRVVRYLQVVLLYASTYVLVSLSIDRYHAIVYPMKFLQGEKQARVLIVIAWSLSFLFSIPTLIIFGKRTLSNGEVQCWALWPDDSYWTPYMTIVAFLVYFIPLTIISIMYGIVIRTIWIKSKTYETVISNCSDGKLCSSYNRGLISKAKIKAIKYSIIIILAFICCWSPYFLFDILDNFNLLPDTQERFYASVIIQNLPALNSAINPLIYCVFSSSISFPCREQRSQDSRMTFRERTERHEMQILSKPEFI
Numbers without * were called inactive; ? = inconclusive; / = no result shown; [ ] = another dose, or the depositor's remark. Calls follow the shape of the dose curve; as a rule, active = well fitted curve in the direction sought with a large enough effect; inconclusive = small, poorly fitted or top-dose-only effect, or another doubt; inactive = no such curve, though single readings can be large; an effect the other way counts as inactive or inconclusive. % is scaled to controls: 0 for no effect and ±100 for the full control effect; potency is read from the fitted curve at half-maximal effect.

SMILES | Tau fibril ThT | Tau fluor cs | Tau fibril FP | Luc counter | NPSR antag
Cc1ccccc1-n1c(SCC(=O)Nc2ccc(Cl)cc2Cl)nc(O)cc1=O | -13.3% | -7.5% | 3.1% | / | /
Cc1oc(-c2ccccc2)nc1CNS(=O)(=O)c1ccc(Cl)cc1 | 6.5% | -4.9% | 1.8% | / | /
C=CC[C@@H]1C=C[C@H](Oc2ccc(C)cc2)[C@H](COC(=O)NCc2cccc3ccccc23)O1 | -7.7%[11.5 µM] | -13.4%[11.6 µM] | 4.2%[11.6 µM] | / | /
COC(=O)C[C@H]1c2ccccc2[C@H]2C(=C[C@@H](C)[C@H]3C(=O)N(O)C(=O)[C@H]32)N1C(=O)OC | -3.9%[11.5 µM] | -3.3%[11.6 µM] | 0.3%[11.6 µM] | -2.8%[7.66 µM] | /
COc1cc(Cc2ccc(N)c(OC)c2)ccc1N | -13.5% | -15.0% | 0.1% | -0.2% | 5.7%
CN(C)c1ccc(C(=S)N2CCCCCC2)cc1 | 25.1µM* | ? | ? | -2.8% | -15.5%[46.1 µM]
Cc1c(Cl)sn(-c2ccc(Cl)cc2)c1=O | 14.1µM* | -20.4% | ? | -2.3% | 2.51µM*
CC(C)C(=O)Nc1nc2cc3c(cc2s1)OCO3 | -13.7% | -3.0% | -0.3% | 1.0% | -9.0%[46.1 µM]
CC(=O)c1ccc(NC(=O)COC(=O)c2ccccc2N=Nc2ccc(N(C)C)cc2)cc1 | 10.4% | 5.3% | 4.5% | -13.3% | 5.6%
O=[N+]([O-])c1ccc(NC(=S)NCCc2ccc(F)cc2)cc1 | ? | 14.1µM*[quencher] | ? | -0.8% | -45.4%
CCOc1ccc(N2C(=O)C(Cl)=C(Nc3ccccc3O)C2=O)cc1 | 10µM* | ? | ? | -1.3% | -22.0%[46.1 µM]
CCOC(=O)C1=C(C)NC2=C(C(=O)c3ccccc32)C1c1ccc([N+](=O)[O-])o1 (stereo not drawn) | ? | ? | 6.0% | / | ?
COc1cc(/C=C2\SC(=S)N(c3cccnc3)C2=O)ccc1O | 6.6% | 0.5% | -1.1% | / | -2.9%
CC(C)NC(=O)/C(C#N)=C/c1ccc(N(C)C)o1 | ? | -22.5% | -12.7% | / | 12.6µM*
COc1ccc(NC(=O)CC2Nc3cc(C)c(C)cc3NC2=O)c([N+](=O)[O-])c1 (stereo not drawn) | 11.2µM* | ? | ? | -2.1% | -10.5%
CNc1ccc(Br)cc(C(=O)/C=C/c2cc(OC)ccc2OC)c1=O | 10µM* | ? | ? | -1.7% | -33.4%
N#CC(=C(/N)Sc1ccccc1N)/C(C#N)=C(/N)Sc1ccccc1N | 35.5µM* | 25.1µM*[quencher] | / | 1.0% | /
Nc1nc2c(c(=O)[nH]1)C(c1cccc3ccccc13)C1=C(N2)c2ccccc2C1=O (stereo not drawn) | 10µM* | ? | -9.7% | -2.0% | -10.7%
Cc1noc(C)c1CSc1nc2ccccc2c(=O)n1-c1ccc(Cl)cc1 | -6.7% | -11.3% | 3.0% | 0.0% | 10µM*
O=C(/C=C/c1cccc(F)c1)Nc1cc(S(=O)(=O)N2CCOCC2)ccc1N1CCCC1 | -3.7% | -5.4% | 8.8% | -0.3% | 0.1%
CCc1ccccc1NC(=O)C(=O)NCCCN1CCOCC1 | 0.8% | 0.2% | -4.5% | / | /
CN(C)c1ccc(C(=O)/C=C/c2ccccc2)cc1 | ? | -25.9% | 8.4% | -4.1% | -20.1%
Cc1nn(-c2ccc3ccccc3c2)c(=O)c2ccccc12 | -13.6% | -23.8% | -3.8% | -9.5% | 41.1%
Cc1cccc(-n2c(SCC(=O)c3ccccc3)nnc2-c2ccc(Br)cc2)c1 | 5.6% | 6.5% | -4.2% | / | /
COc1ccccc1-n1ncc2c(=O)[nH]c(SCC(=O)Nc3ccc(Cl)cc3)nc21 | 3.5% | -9.3% | -2.9% | / | /
SMILES | Tau fibril ThT | Tau fluor cs | Tau fibril FP | Luc counter | NPSR antag
Cc1ccc(NC(=O)c2cccc(Cl)c2)nc1 | -0.2% | 4.8% | -6.0% | 11.2µM* | -5.7%[7.67 µM]
CN(C)c1ccc(/C=C/C(=O)c2cc(Cl)ccc2O)cc1 | 3.98µM* | ? | 10.5% | / | 5.0%[7.67 µM]
O=S(=O)(NCC(c1ccco1)N1CCOCC1)c1ccc(F)cc1 (stereo not drawn) | -2.1% | 2.0% | 0.4% | / | /
CCCC1=NN(c2ccc([N+](=O)[O-])cc2)C(=O)/C1=C/N(C)C | ? | -16.0% | 1.5% | -2.0% | 2.6%
Nc1nc2ccc(S(=O)(=O)N3CCCCC3)cc2s1 | 31.6µM* | -23.2% | ? | -1.2% | -20.1%[46.1 µM]
COc1ccc(-c2csc(Nc3ncccc3C)n2)cc1OC | 10µM* | ? | 11.9% | 7.6% | -9.9%[46.1 µM]
CCc1ccccc1NCC(=O)Nc1ccc(Cl)c(C(F)(F)F)c1 | -18.9% | 17.8µM*[quencher] | ? | -1.1% | -18.9%
CC(C)=CCC/C(C)=C/C=N/NC(=O)c1ccc([N+](=O)[O-])cc1 | ? | -16.4% | 5.5% | -0.4% | 5.5%
S=C(NCCc1ccccc1)Nc1ccc(Nc2ccccc2)cc1 | ? | 15.8µM*[quencher] | ? | 2.3% | 57.4%
O=C(Nc1ccc2ccccc2c1)C(=O)C1C(=O)Nc2ccccc21 (stereo not drawn) | 3.98µM* | -24.8% | 3.0% | / | 24.3%
O=C(O)Cn1ccnc1[N+](=O)[O-] | / | / | / | -2.2%[7.66 µM] | /
O=C(Nc1nccs1)c1ccc(-c2ccc([N+](=O)[O-])cc2)o1 | ? | -18.8% | -3.9% | -5.0% | -23.2%
Cc1cccc(/C=C(\c2nc3ccccc3[nH]2)S(=O)(=O)c2ccccc2)c1 | 10.8% | 5.9% | -1.6% | 4.3% | 7.94µM*
COc1ccc(Nc2cc(C(=O)NCCc3ccccc3)c3ccccc3n2)cc1OC | -3.9% | ? | 3.3% | / | /
COc1ccc(NS(=O)(=O)c2cccc(NC(=O)c3cnccn3)c2)cc1Br | -8.5% | -25.0% | -12.0% | 0.8% | -31.0%
Cc1cc(C)nc(NN2C(=O)/C(=C/c3ccccc3)SC2=S)n1 | ? | -14.2% | -2.6% | -2.7% | -5.0%[46.1 µM]
COc1ccccc1NC(=O)Cn1c(=O)n(-c2ccc(C)cc2)c(=O)c2ccc(C(=O)NCc3ccco3)cc21 | 3.7% | -20.8% | -13.6% | / | /
O=C(/C=C/Nc1ccc(Br)cc1F)c1ccccc1 | ? | -9.7% | -4.0% | 10µM* | -2.2%
O=C1Nc2ccccc2/C1=C/C(=O)c1cccs1 | 17.8µM* | -26.2% | 3.3% | 12.7% | -24.7%[46.1 µM]
O=C(NC1CCCCCC1)C1CCN(C(=O)N2CCOc3ccc(Cl)cc32)CC1 | 22.4µM* | ? | ? | / | /
COc1cc(/C=C2\S/C(=N/S(=O)(=O)c3ccc(C)cc3)NC2=O)c([N+](=O)[O-])cc1OC | 14.1µM* | ? | ? | 1.5% | 3.1%[46.1 µM]
Nc1cc(N2CCCCC2)c(Cl)cc1[N+](=O)[O-] | 12.6µM* | ? | -1.9% | 0.7% | 3.5%[46.1 µM]
Cc1cc(O)c(C(C)C)cc1N=C1CSC(=O)N1 | ? | ? | -7.6% | -4.6% | -8.1%[46.1 µM]
Cc1[nH]c2ccccc2c1/C=N/NC(=O)c1cccc(S(=O)(=O)Nc2ccccc2Cl)c1 | ? | 11.2µM*[quencher] | ? | 5.5% | -9.9%[46.1 µM]
O=c1c2[nH]c3ccccc3c2ncn1CCC1=CCCCC1 | ? | -13.3% | -6.9% | 0.1% | 6.0%[46.1 µM]
